Assays:
Assay in all cases: PBM binding z-score (relative to random genomic background probes); higher = stronger binding; sequences stand for … in GC…GCGATTGACAGCGTAGAATGAAGG
[1] = system: RARb homodimer (NR concentration 270 nM)
Procedure, shortened: (§1)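 Antibodies against each partner of ligand-free nuclear receptor dimers (one per run) detected binding on custom Agilent 4×180K protein-binding microarrays after 1 h incubation. The double-stranded probes had 34-nt variable regions carrying direct-repeat seeds, single-nucleotide variants, half-site ablations and random human genomic background sequences. Binding z-scores, from regression-normalized fluorescence, use the random background probes as reference.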

[2] = system: RARg:RXRa (NR concentration 270 nM, RXRa partner concentration 90 nM)
Procedure, shortened: as §1

[3] = system: RARg homodimer (NR concentration 270 nM)
Procedure, shortened: as §1

[4] = system: RXRa DBDmut IVT, anti-RXR (DBD mutation: RXRa K156A/R161A, NR concentration 90 nM)
Procedure, shortened: as §1

[5] = system: RXRa homodimer (NR concentration 180 nM)
Procedure, shortened: as §1

[6] = system: THRa:RXRa (NR concentration 90 nM, RXRa partner concentration 90 nM)
Procedure, shortened: as §1

[7] = system: THRa homodimer (NR concentration 90 nM)
Procedure, shortened: as §1

[8] = system: VDR homodimer (NR concentration 270 nM)
Procedure, shortened: as §1

Row | Sequence | PBM binding z-score [1] | PBM binding z-score [2] | PBM binding z-score [3] | PBM binding z-score [4] | PBM binding z-score [5] | PBM binding z-score [6] | PBM binding z-score [7] | PBM binding z-score [8]
1 | CCGACTGGGGAAAAGGTTACCATACTCAGTACGA | 1.79 | 1.37 | 0.901 | 0.237 | 1.86 | 1.05 | -0.101 | 0.0305
2 | CCTGCTAGGTCAATGGTCAGCTACAGCAGCTCGC | 2.95 | 3.82 | 4.13 | 1.74 | 2.49 | 2.19 | 1 | 0.15
3 | CCTCGGACGACAACAGGAGGTCAGAGCTGCCAGA | 2.97 | 1.95 | 1.99 | -0.432 | 1.84 | 1.92 | 0.602 | 0.934
4 | TCTTGTAGATCAATAGAGATTAAGAAAGTGCGCT | -0.717 | 0.0195 | 0.0177 | 0.545 | 0.326 | -0.317 | -1.06 | -0.336
5 | GCTAGTTGGACAGTAAAAGGTCACACACCGGTCG | 5.22 | 4.89 | 4.27 | 0.31 | 4.94 | 3.55 | 1.71 | 1.59
6 | TAGCCTAGGTCAGAGCGGGCCAGTATACGCTATA | 1.85 | 2.55 | 3.13 | -0.459 | 1.18 | 2.85 | -0.121 | -0.402
7 | CGTCAAATTTCAAGGTAACGTAACAGAAAGCAGC | -0.107 | 0.0405 | 0.398 | -0.0368 | 0.32 | 2.11 | 1.27 | -0.239
8 | ACAACGAGGGCACGCTGAGTTGATAGCAGAGTAG | 0.921 | 2.12 | 2.44 | 2.16 | 1.24 | 1.75 | -0.067 | 2.04
9 | TCTTGTAGTTCAAGCAGGTTAAGAAAGCCTGAGT | 1.48 | 1.44 | 1.65 | 2.37 | 1.47 | 1.63 | -0.0988 | 2.02
10 | ACTAGCCGGCCAAGGGTCACTCAAGATTAGTCCG | 3.6 | 3.96 | 3.47 | -0.0861 | 3.65 | 2.5 | 0.383 | 0.509
11 | ATATGTAGGTTACATCCGGGTCATTCATGCTATG | 2.82 | 3.6 | 2.21 | 1.42 | 2.93 | 3.61 | 2.46 | 3.43
12 | TCATATAGGTACTACAGGTGAAAGTCGGCATCTA | 0.25 | 0.654 | 0.428 | 1.33 | 0.935 | 0.692 | -0.00751 | 0.023
13 | TCGAGCAGGCCAGAGGGTCACTCAAGAGGTACGG | 2.68 | 2.77 | 2.03 | -0.586 | 2.65 | 1.51 | -0.421 | 0.462
14 | CCTAGTTGGTCTAGGTCACACACGCTATAGGTAC | 3 | 2.36 | 2.69 | 0.925 | 1.88 | 2.99 | 2.78 | 1.78
15 | CAAACTAGGTCAAGAAAGGTCAAAGTCGAATGAC | 5.71 | 7.33 | 7.9 | 1.95 | 7.67 | 4.9 | 1.79 | 3.03
16 | CCTACTGGGCCAAAGCTCATTGATTCCAATGCTC | -0.417 | -0.161 | -0.172 | -0.0907 | -0.521 | -0.58 | -0.358 | -0.874
17 | CTCGAAAGGTCGGTTGAGGTTAGTATACGGATAA | 2.64 | 3.18 | 3.08 | 1.15 | 2.6 | 4.85 | 0.58 | 0.818
18 | CAAACTAGGTCAAAGATCAAAGTCGAGCCAACCA | 2.5 | 4.93 | 4.62 | 1.97 | 5.28 | 2.9 | 0.494 | 0.479
19 | AGAATGAGGTTATACGGAGATCAGGGAAGAAAGT | 1 | 1.95 | 1.1 | 1.68 | 2.26 | 2.33 | 0.836 | 0.95
20 | CCTAGCAGGCCAGGGTCCCTCAAGCATTTCGCTT | -0.427 | -0.683 | -0.827 | -1.15 | -0.657 | -0.281 | -0.649 | -0.542
21 | CGTCCAAGGTCAGGGAGGTCAGTGAATGCCGAGT | 5.45 | 6.54 | 7.67 | 2.48 | 6.37 | 4.58 | 3.43 | 5.37
22 | GATACAGGGTCAGCTAGAGGCCAGAGTTTGGAAA | 3.66 | 6.53 | 4.92 | 1.38 | 4.29 | 3.04 | 0.526 | 1.17
23 | GGTTACGGGTCAAAGGTTATAGCATGAATAGAAT | 3.44 | 6.91 | 4.71 | 1.89 | 9.23 | 4.06 | 0.33 | 1.64
24 | CTACCAAGGTGAACAACGTCGTTGATTACTATTC | 0.607 | 0.832 | 0.962 | 0.685 | 0.887 | 1.79 | 0.72 | -0.472
25 | CCTAGCAGGCCAATCTGGGTCACTCAAGGCTTGA | 2.33 | 1.22 | 1.57 | 0.0731 | 0.984 | 3.9 | 0.369 | 0.000728
26 | TTACCAAGGGGAAGGTCGTTGATCCCTCTGTAGA | 0.634 | 0.225 | -0.054 | -0.444 | 0.898 | 0.64 | -0.636 | 0.435
27 | CAAACTAGGTCACGAAATGTCAAAGTCGAATGAC | 3.6 | 4.86 | 5.58 | 2.02 | 3.79 | 3.51 | 1.5 | 1.1
28 | TCTTGTAGATCATCAGGAGGTTAAGAAAGATCGA | 0.484 | 0.857 | 0.389 | 0.372 | 1.01 | 0.897 | -0.482 | -0.126
